Experimental findings from publication PMC4552634, “A New Set of Chemical Starting Points with Plasmodium falciparum Transmission-Blocking Potential for Antimalarial Drug Discovery” (PLoS ONE, 2015) are described below.

Molecules are shown by their SMILES. In all, about 13,000 compounds went through this assay and about 3,200 (25%) showed an effect of 50% or more. The list shows a part of the results.

In general, % Inhibition refers to the drop in the measured response relative to a control, in per cent.

The experiment concerns P. falciparum stage V gametocytes. The arrangement: BacTiter-Glo ATP luminescence viability of purified stage V gametocytes in 384-well plates, per cent inhibition versus DMSO. To be noted: 48 h, 5 µM; inhibitor.
For the molecule `CN1C(C)(C)CC(NC(=O)c2ccc(-c3nc4cc(Cl)c(Cl)cc4[nH]3)cc2)CC1(C)C` [TCMDC-139250], the “% Inhibition” value is reported as 28.21%. In the case of `COc1ccc(-n2ccnc2SCC(=O)Nc2cccc(C(F)(F)F)c2)c(OC)c1` [TCMDC-123545] it was -5.921%; in that of `O=C(N[C@@H](CC1CCCCC1)C(=O)NCCc1ccc(Cl)c(Cl)c1)c1ccc(O)c(-c2ccc(Cl)c(Cl)c2)c1` [TCMDC-140874], 30.89%. In the case of `COc1ccc(C(=O)C2CC2CN(C)CCC(O)c2ccc(Cl)c(Cl)c2)cc1` (stereo not drawn) [TCMDC-136792] it was -25.71%; in that of `COc1cc(Nc2nc(N)c3cc(OC)c(OC)cc3n2)cc(OC)c1.Cl` [TCMDC-131884], -87.65%. In the case of `CS(=O)(=O)c1cccc(-c2cnc3[nH]cc(-c4ccc(CCC(=O)O)cc4)c3c2)c1` [TCMDC-136223] it was 14.42%; in that of `O=C(/C=C/c1ccc2ccccc2c1)NC1CCC(CN2CCC(c3c[nH]c4ccccc34)CC2)CC1` (stereo not drawn) [TCMDC-139707], 26.41%. Take `CCC(C)OC(=O)C1=C(C)NC2=C(C(=O)CC(c3ccc(OC)c(OC)c3)C2)C1c1cccc(O)c1` (stereo not drawn) [TCMDC-125634]: the “% Inhibition” value worked out at 29.96%. In the case of `Clc1ccc(OC2CCC(Cn3ccnc3)(c3ccc(Cl)cc3Cl)CC2)c(Cl)c1` (stereo not drawn) [TCMDC-132089] it was 67.21%; in that of `O=[N+]([O-])c1nc(Br)n(Cc2ccc(Cl)cc2)n1` [TCMDC-125048], 51.98%. Then `O=C(Nc1ccc(OC2CCN(Cc3ccc(F)cc3)C2)c(Cl)c1)c1ccsc1` (stereo not drawn) [TCMDC-133756], with -6.821%. For `N#Cc1ccc(C=Cc2nccc3c2[nH]c2ccccc23)cc1` [TCMDC-124483], the “% Inhibition” value came out at -0.1389%. Then `CCNc1cc(C(=O)N[C@@H](Cc2ccccc2Cl)[C@H](O)CNC2CCCCC2)cc(N2CCCCS2(=O)=O)c1` [TCMDC-135223], with 16.84%. Take `CCCCCCCc1c(C)[nH]c2cccc(OC)c2c1=O` [TCMDC-138014]: the “% Inhibition” value came to 32.1%. Then `CCN(CC)CCN(Cc1ccc(-c2ccc(C(F)(F)F)cc2)cc1)C(=O)Cn1c(CCc2cccc(F)c2F)nc(=O)c2ccccc21` [TCMDC-140922], with 60.98%.

Consider `COC1CCC(C(=O)Nc2ccc(-c3cccc(-c4nc5ccc(C(F)(F)F)cc5[nH]4)c3)cc2)CC1` (stereo not drawn) [TCMDC-136858], for which the “% Inhibition” value is -5.175%. In the case of `CCCC1N=C(N)N=C(N)N1c1ccc(CC)cc1` (stereo not drawn) [TCMDC-131300] it was -2.095%; in that of `COc1ccc(Nc2nc(C)cc(NC3CCCC3)n2)cc1` [TCMDC-133465], 24.25%. For the molecule `CO/C(=C\C=C\c1cc2cc(Cl)ccc2[nH]1)C(=O)NCCCN1CCN(c2cc(Cl)ccc2OC)CC1` [TCMDC-139242], the “% Inhibition” value is 50.82%. `COc1ccc2nccc(NC(=O)C3(O)CCC(NCc4ccc5c(c4)NCCS5)CC3)c2n1` (stereo not drawn) [TCMDC-141406]: the “% Inhibition” value is 32.7%. On to `CC(C)(C)n1nnnc1C(c1cccnc1)N(Cc1ccccc1)Cc1ccc(Cl)cc1` (stereo not drawn) [TCMDC-123530], for which the “% Inhibition” value came to 11.45%. In the case of `O=S(=O)(Nc1cccc(F)c1CNCc1ccccn1)c1ccc(Cl)c(Cl)c1` [TCMDC-132598], the “% Inhibition” value is 71.21%. Then `COc1cc(CNC[C@@H](O)[C@H](Cc2ccccc2)NC(=O)c2cc(C3CCCC3)cc(N3CCCC3=O)c2)cc(OC)c1` [TCMDC-134558], with -9.273%; and `CN(C(=O)/C=C/c1cc(C(F)(F)F)ccc1F)C1CCN(CCCCCNC(=O)/C=C/c2ccc(Cl)c(Cl)c2)C1` (stereo not drawn) [TCMDC-139997], with 27.91%; and `Nc1ccc2[nH]cc(C3CCN(CC4CCC(NC(=O)/C=C/c5ccc(Cl)c(Cl)c5)CC4)CC3)c2n1` (stereo not drawn) [TCMDC-140064], with 97.26%. Then `CC(C)CC(C)NC(=O)C1Cc2c([nH]c3cc(Cl)ccc23)C2(CCN(CCc3ccccc3)CC2)N1` (stereo not drawn) [TCMDC-141298], with 48.04%; and `CCN(CC)CCN(Cc1ccc(-c2ccc(C(F)(F)F)cc2)cc1)C(=O)Cn1cc(Cc2cnn(C)c2)c(=O)nc1/C=C/c1ccc(F)cc1` [TCMDC-140741], with 95.48%; and `O=C(Nc1cccc(CN2CCCN(Cc3cccc(Cl)c3)CC2)c1)c1ccc(-c2ccccc2)cc1` [TCMDC-141837], with -76.33%. Take `Cc1cc(NCC2CCN(CC3CCCCC3)C2)nc(Nc2ccc(Cl)cc2)n1` (stereo not drawn) [TCMDC-137020]: the “% Inhibition” value is on record as -71.76%. In the case of `CCCNC(=O)Nc1ccc(N(C)c2ccnc(NC3CC3)n2)cc1` [TCMDC-138764] it was 12.51%; in that of `CC(C)C[C@H](NC(=O)OC(C)(C)C)C(=O)Nc1ccc(Cc2ccc(NC(=O)[C@H](CC(C)C)NC(=O)OC(C)(C)C)cc2)cc1` [TCMDC-131866], -6.979%; in that of `CN(C)c1ccc(-c2ccc(C(=O)NC3CCN(Cc4cccc(C(F)(F)F)c4)CC3)s2)cc1` [TCMDC-134365], -28.78%.

For the molecule `CCc1c[nH]c2c(N3CCCC3=O)cc(C(=O)N[C@@H](Cc3ccccc3)[C@H](O)CNC(C)(C)c3cccc(OC)c3)cc12` [TCMDC-134404], the “% Inhibition” value stood at 44.35%. Then `COc1ccc(-c2ccc(CN(C)C3CCC(NC(=O)c4cc5ccccc5[nH]4)CC3)cc2)cn1` (stereo not drawn) [TCMDC-132893], with 48.26%. In the case of `COc1ccc(-c2cnc(N)c(-c3ccc(C(N)=O)cc3)c2)cc1OC` [TCMDC-133349], the “% Inhibition” value was 67.55%. Then `Cc1nc(-c2cccc3c(NC(=O)Nc4ccc5nccc(N6CCN(C)CC6)c5c4)cccc23)no1` [TCMDC-139340], with 66.85%; and `O=C1Nc2cccc3c2C1(CCCCN1CCC(c2c[nH]c4cc(C(F)(F)F)ccc24)CC1)CCC3` (stereo not drawn) [TCMDC-140465], with 121.5%; and `CC(C)(C)Oc1ccc(CC2NC3(C(=O)N(Cc4ccc(C(C)(C)C)cc4)c4ccccc43)C3C(=O)N(c4ccc(Br)cc4)C(=O)C23)cc1` (stereo not drawn) [TCMDC-139774], with 1.203%.

With `O=C(N[C@H]1CCN(CCc2ccc(O[C@H]3CCNC3)c(Br)c2)C1)c1ccc(Cl)c(Cl)c1` [TCMDC-141069], the “% Inhibition” value turned out to be 53.75%. Turning to `COc1cc2sc(=NC(=O)c3cccc([N+](=O)[O-])c3)n(C)c2cc1OC` [TCMDC-123526], the “% Inhibition” value amounted to 16.54%. Then `COc1cccc(-c2nn(C)c3sc(C(=O)Nc4cccnc4)cc23)c1` [TCMDC-123584], with -55.35%; and `COc1cc(COc2c(C)nc(N)nc2N)cc(OC)c1OC` [TCMDC-131346], with 7.837%; and `CCc1ccc(C2CCN(CCCCNC(=O)c3ccc(NC(=O)c4ccc(Cl)cc4)cc3)CC2)c(OC(C)=O)c1` [TCMDC-138648], with 96.99%. In the case of `O=C(c1cc(-c2cccs2)[nH]n1)N1CCN(S(=O)(=O)c2ccc(Cl)cc2)CC1` [TCMDC-124702] it was 54.51%; in that of `C=CCc1cc(Cc2cnc(N)nc2N)cc(CCC)c1O` [TCMDC-138048], -56.02%. In the case of `N#Cc1ccnc(-c2ccc(CNC3CCN(CC4Cn5c(=O)ccc6ccc(F)c4c65)CC3)cc2)c1` (stereo not drawn) [TCMDC-134408] it was -28.26%. Consider `c1ccc(C(OCCC2CCN(Cc3cccc4cccnc34)CC2)c2ccccc2)cc1` [TCMDC-136047], for which the “% Inhibition” value was -51.83%. In the case of `COC1CCC(C(=O)Nc2ccc(-c3cccc(-c4nc5c(C)cccc5[nH]4)c3)cc2)CC1` (stereo not drawn) [TCMDC-136859] it was -20.23%; in that of `CCCCOC(=O)C1=C(C)NC2=C(C(=O)CC(c3ccc(OC)c(OC)c3)C2)C1c1ccc(O)cc1` (stereo not drawn) [TCMDC-125635], 28.36%.

In the case of `NC(N)=NC(=O)Nc1cc(F)c(Cl)c(Br)c1` [TCMDC-137510], the “% Inhibition” value is -16.64%. In the case of `COc1cccc(-c2cnc(N)c(-c3nc4cc(Cl)c(F)cc4[nH]3)c2)c1` [TCMDC-138792] it was 26.62%; in that of `CN1CCCC1CCCOC(=O)c1ccc(N)cc1` (stereo not drawn) [TCMDC-131643], -5.047%. Turning to `COc1ccc2nccc([C@@H](O)CN3CCC(NCc4cn5cc(F)ccc5n4)CC3)c2c1` [TCMDC-140778], the “% Inhibition” value is on record as 43.65%. As to `N#Cc1cccc(NC(=O)Nc2ccc(-c3ccc(-c4nc5ccc(C(F)(F)F)cc5[nH]4)cc3)cc2)c1` [TCMDC-133190], the “% Inhibition” value is -5.798%. In the case of `COc1ccc(NC(=O)Nc2cccc(-c3cccc(-c4nc5c(C)cccc5[nH]4)c3)c2)cc1` [TCMDC-133247] it was -12.94%. `COc1ccc(C)c(Nc2ccnc(Nc3ccc(-c4cnc[nH]4)cc3)n2)c1` [TCMDC-138695]: the “% Inhibition” value was -34.59%.

Turning to `O=C(C=Cc1ccc(Cl)c(Cl)c1)NCCCCCN1CCCC(CCCNS(=O)(=O)c2ccc(Br)cc2)C1` (stereo not drawn) [TCMDC-139592], the “% Inhibition” value was 37.84%. In the case of `COc1ccccc1-n1ccnc1SCC(=O)Nc1cccc(C(F)(F)F)c1` [TCMDC-123546] it was 51.1%; in that of `CC(C)(CN)c1cc(-c2ccc(Cl)c(O)c2)c(-c2ccncc2)o1` [TCMDC-141334], -68.46%. Then `Cc1ccc(/C=C2/SC(=Nc3ccccc3)NC2=O)c(C)c1` [TCMDC-124428], with 45.43%; and `CNC(=O)c1ccc2nc(-c3ccc(-c4ccccc4)cc3)n(CC3CCN(CC4CCCC4)CC3)c2c1` [TCMDC-136523], with 25.32%; and `OC(CNC1CCCCCC1)c1ccc(Cl)c(Cl)c1` (stereo not drawn) [TCMDC-141990], with -11.57%. In the case of `CC(=O)Nc1ccc2[nH]cc(C3CCN(CC4CCC(NC(=O)/C=C/c5ccc(Cl)c(Cl)c5)CC4)CC3)c2n1` (stereo not drawn) [TCMDC-140114] it was 6.04%; in that of `COc1ccc2nc(C)cc(N/N=C/C=C/c3ccccc3)c2c1` [TCMDC-142095], 88.89%. As for `CC(=O)c1cccc(S(=O)(=O)NCCCNc2nc3cc(C)cc(C)c3cc2C#N)c1` [TCMDC-123734], the “% Inhibition” value was determined as 8.065%.

As for `Fc1cccc(COc2ccc(Nc3ncnc4ccc(-c5nnc(C(F)(F)F)o5)cc34)cc2Cl)c1` [TCMDC-138162], the “% Inhibition” value is recorded as -34.34%. In the case of `CCCCCCCc1c(C)[nH]c2c(OC)cccc2c1=O` [TCMDC-138016] it was 17.32%; in that of `O=C(N[C@H]1CCN(Cc2ccc(OCCCN3CCCCC3)cc2)C1)c1ccc(Oc2ccccc2)cc1` [TCMDC-141773], 88.22%; in that of `Cc1cc(=O)c(-c2ccc(OCc3ccc(OC(F)(F)F)cc3)cc2)c(C)[nH]1` [TCMDC-132123], 25.03%.
